Reference: the supplement of paper PMC9262897, “Low-cost anti-mycobacterial drug discovery using engineered E. coli” (Nature Communications, 2022)
Counter-ions that a name gives are not always drawn. ± gives the standard deviation of the averaged measurements.

Tests used:
Test in all cases: growth (OD600 after 10 h); higher = more growth (less inhibition)
[1] = system: E. coli TESEC Alr+ wild-type control; conditions: compound 0.1 mM; raw OD600 reference: median of DMSO wells 0.241, cell-free background 0.041
Experimental: (§1)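 TESEC Mtb Alr E. coli, or the Alr+ wild-type control, in 384-well plates with Prestwick library compounds at 0.1 mM and 1% DMSO, across arabinose induction levels of 1E3 to 1E7 nM. Growth is read as OD600 after 10 h at 37 °C in triplicate biological replicates.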

E. coli TESEC Mtb Alr [2] = conditions: compound 0.1 mM
Experimental: as §1

E. coli TESEC Mtb Asd = conditions: compound 0.1 mM
Experimental: (§2)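 TESEC E. coli strains in which the native enzyme is deleted and replaced by arabinose-inducible Mtb Asd, DapB, CysH or TrpD, each grown in its selective medium. Strains were screened against the Prestwick library at 0.1 mM and 1% DMSO in 384-well format at low and high arabinose induction. Growth is read as OD600 after 10 h in triplicate.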

E. coli TESEC Mtb DapB = conditions: compound 0.1 mM
Experimental: as §2

[3] = system: E. coli TESEC Alr+ wild-type control; conditions: compound 0.1 mM; raw OD600 reference: median of DMSO wells 0.49, cell-free background 0.052
Experimental: (§3)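 TESEC Mtb Alr E. coli (ΔaraC ΔtolC ΔentC Δalr ΔdadX, arabinose-inducible Mtb Alr) or the Alr+ wild-type control strain, grown in defined M9-fructose medium without D-alanine in 96-well plates with Prestwick library compounds at 0.1 mM and 1% DMSO. Low Alr induction is 0.1 µM arabinose and high induction is 10 mM arabinose.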

E. coli TESEC Mtb Alr [4] = conditions: compound 0.1 mM; remark: listed apart in the source
Experimental: as §3

[5] = arabinose 1000 nM, raw OD600 reference: median of DMSO wells 0.294, cell-free background 0.041
[6] = arabinose 10000 nM, raw OD600 reference: median of DMSO wells 0.264, cell-free background 0.041
[7] = arabinose 100000 nM, raw OD600 reference: median of DMSO wells 0.201, cell-free background 0.041
[8] = arabinose 1000000 nM, raw OD600 reference: median of DMSO wells 0.193, cell-free background 0.041
[9] = arabinose 10000000 nM, raw OD600 reference: median of DMSO wells 0.146, cell-free background 0.041
[10] = arabinose induction (level): High, raw OD600 reference: median of DMSO wells 0.331, cell-free background 0.041
[11] = arabinose induction (level): Low, raw OD600 reference: median of DMSO wells 0.417, cell-free background 0.041
[12] = arabinose induction (level): High, raw OD600 reference: median of DMSO wells […], cell-free background 0.041
[13] = arabinose induction (level): Low, raw OD600 reference: median of DMSO wells 0.227, cell-free background 0.041
[14] = arabinose 100 nM, raw OD600 reference: median of DMSO wells 0.413, cell-free background 0.052
[15] = arabinose 10000000 nM, raw OD600 reference: median of DMSO wells […], cell-free background 0.052

Structure (SMILES) | growth [1] | growth (E. coli TESEC Mtb Alr [2]; [5]) | growth (E. coli TESEC Mtb Alr [2]; [6]) | growth (E. coli TESEC Mtb Alr [2]; [7]) | growth (E. coli TESEC Mtb Alr [2]; [8]) | growth (E. coli TESEC Mtb Alr [2]; [9]) | growth (E. coli TESEC Mtb Asd; [10]) | growth (E. coli TESEC Mtb Asd; [11]) | growth (E. coli TESEC Mtb DapB; [12]) | growth (E. coli TESEC Mtb DapB; [13]) | growth [3] | growth (E. coli TESEC Mtb Alr [4]; [14]) | growth (E. coli TESEC Mtb Alr [4]; [15])
COc1cc(C(=O)NS(=O)(=O)c2ccccc2C)ccc1Cc1cn(C)c2ccc(NC(=O)OC3CCCC3)cc12 [Zafirlukast] | 0.125 ± 0.0034 | 0.0976 ± 0.0046 | 0.0651 ± 0.0044 | 0.164 ± 0.0027 | 0.128 ± 0.0091 | 0.168 ± 0.0084 | 0.193 ± 0.022 | 0.12 ± 0.047 | 0.179 ± 0.018 | 0.213 ± 0.033 | 0.189 ± 0.01 | 0.257 ± 0.018 | 0.215 ± 0.024
CC[C@H](C)C(=O)O[C@H]1CCC=C2C=C[C@H](C)[C@H](CC[C@@H]3C[C@@H](O)CC(=O)O3)[C@H]21 [Mevastatin] | 0.15 ± 0.0081 | 0.152 ± 0.1 | 0.166 ± 0.08 | 0.134 ± 0.0032 | 0.0515 ± 0.0016 | 0.0677 ± 0.0034 | 0.135 ± 0.036 | 0.148 ± 0.012 | 0.171 ± 0.054 | 0.134 ± 0.0085 | 0.41 ± 0.019 | 0.406 ± 0.021 | 0.214 ± 0.028
C#C[C@]1(O)CC[C@H]2[C@@H]3CCc4cc(O)ccc4[C@H]3CC[C@@]21C [Ethinylestradiol] | 0.0556 ± 0.00079 | 0.0489 ± 0.0023 | 0.0421 ± 0.00055 | 0.0506 ± 0.0016 | 0.0444 ± 0.00061 | 0.05593 ± 0.00015 | 0.112 ± 0.017 | 0.0911 ± 0.062 | 0.0856 ± 0.007 | 0.0703 ± 0.0015 | 0.0818 ± 0.0029 | 0.303 ± 0.024 | 0.0705 ± 0.016
O=C(O)c1ccccc1OP(=O)(O)O [Fosfosal] | 0.242 ± 0.0067 | 0.292 ± 0.017 | 0.266 ± 0.0057 | 0.192 ± 0.026 | 0.198 ± 0.0055 | 0.137 ± 0.0018 | 0.349 ± 0.051 | 0.424 ± 0.097 | 0.21 ± 0.017 | 0.239 ± 0.0092 | 0.561 ± 0.049 | 0.405 ± 0.01 | 0.366 ± 0.0071
Cc1cc2cc3c(C)cc(=O)oc3c(C)c2o1 [Trioxsalen] | 0.253 ± 0.0068 | 0.312 ± 0.0079 | 0.258 ± 0.008 | 0.192 ± 0.0079 | 0.161 ± 0.0053 | 0.1653 ± 0.0007 | 0.454 ± 0.015 | 0.423 ± 0.0095 | 0.231 ± 0.032 | 0.237 ± 0.012 | 0.438 ± 0.0099 | 0.4096 ± 0.0037 | 0.324 ± 0.024
CC(C)Cn1cnc2c(N)nc3ccccc3c21 [Imiquimod] | 0.224 ± 0.017 | 0.282 ± 0.0092 | 0.282 ± 0.01 | 0.165 ± 0.012 | 0.178 ± 0.014 | 0.158 ± 0.01 | 0.209 ± 0.026 | 0.392 ± 0.024 | 0.21 ± 0.011 | 0.261 ± 0.045 | 0.574 ± 0.048 | 0.411 ± 0.0054 | 0.301 ± 0.015
Cc1cc(C(C)(C)C)cc(C)c1CC1=NCCN1 [Xylometazoline hydrochloride] | 0.226 ± 0.0033 | 0.285 ± 0.0055 | 0.261 ± 0.01 | 0.221 ± 0.011 | 0.164 ± 0.0057 | 0.161 ± 0.0028 | 0.272 ± 0.041 | 0.393 ± 0.066 | 0.173 ± 0.011 | 0.252 ± 0.059 | 0.4501 ± 0.0037 | 0.413 ± 0.015 | 0.331 ± 0.011
CCN1CCC[C@H]1CNC(=O)c1c(O)c(Cl)cc(Cl)c1OC [Raclopride] | 0.173 ± 0.014 | 0.16 ± 0.01 | 0.148 ± 0.017 | 0.14 ± 0.014 | 0.107 ± 0.0082 | 0.172 ± 0.0058 | 0.13 ± 0.013 | 0.133 ± 0.014 | 0.173 ± 0.013 | 0.166 ± 0.019 | 0.391 ± 0.075 | 0.395 ± 0.038 | 0.175 ± 0.027
Cc1cccc(C)c1NC(=O)CN1CCN(CCCC(c2ccc(F)cc2)c2ccc(F)cc2)CC1 [Lidoflazine] | 0.239 ± 0.0079 | 0.311 ± 0.0035 | 0.263 ± 0.0048 | 0.223 ± 0.018 | 0.174 ± 0.0022 | 0.163 ± 0.0025 | 0.333 ± 0.059 | 0.361 ± 0.11 | 0.232 ± 0.026 | 0.227 ± 0.015 | 0.563 ± 0.013 | 0.4122 ± 0.0027 | 0.379 ± 0.012
NS(=O)(=O)c1cc2c(cc1Cl)N=CNS2(=O)=O [Chlorothiazide] | 0.254 ± 0.0047 | 0.29 ± 0.0056 | 0.268 ± 0.0056 | 0.212 ± 0.021 | 0.183 ± 0.0053 | 0.1414 ± 0.00081 | 0.433 ± 0.014 | 0.447 ± 0.045 | 0.193 ± 0.006 | 0.239 ± 0.024 | 0.494 ± 0.032 | 0.403 ± 0.014 | 0.354 ± 0.0098
COc1cccc2c1C(=O)c1c(O)c3c(c(O)c1C2=O)C[C@@](O)(C(C)=O)C[C@@H]3O[C@H]1C[C@H](N)[C@H](O)[C@H](C)O1 [Daunorubicin hydrochloride] | 0.0457 ± 0.0022 | 0.0442 ± 0.0008 | 0.04263 ± 5.8e-05 | 0.0446 ± 0.001 | 0.04253 ± 0.00038 | 0.0433 ± 0.0001 | 0.058 ± 0.0071 | 0.0577 ± 0.0054 | 0.0527 ± 0.0011 | 0.0519 ± 0.00092 | 0.053 ± 0.00055 | 0.0571 ± 0.0011 | 0.0536 ± 0.00026
CCc1c(C)[nH]c2c1C(=O)C(CN1CCOCC1)CC2 (stereo not drawn) [Molindone hydrochloride] | 0.221 ± 0.013 | 0.3135 ± 0.00076 | 0.251 ± 0.011 | 0.202 ± 0.018 | 0.166 ± 0.0061 | 0.1542 ± 0.0015 | 0.274 ± 0.06 | 0.36 ± 0.064 | 0.189 ± 0.0083 | 0.25 ± 0.025 | 0.472 ± 0.013 | 0.409 ± 0.016 | 0.33 ± 0.017
COC(=O)Nc1nc2cc([S+]([O-])c3ccccc3)ccc2[nH]1 (stereo not drawn) [Oxfendazol] | 0.251 ± 0.016 | 0.304 ± 0.014 | 0.2674 ± 0.00072 | 0.195 ± 0.024 | 0.165 ± 0.0037 | 0.1348 ± 0.00046 | 0.276 ± 0.08 | 0.382 ± 0.044 | 0.173 ± 0.0069 | 0.174 ± 0.042 | 0.634 ± 0.024 | 0.407 ± 0.011 | 0.312 ± 0.022
O=C(O)Cc1ccc(-c2ccccc2)cc1 [Felbinac] | 0.235 ± 0.0055 | 0.277 ± 0.023 | 0.245 ± 0.0027 | 0.163 ± 0.0054 | 0.173 ± 0.0071 | 0.1221 ± 0.00095 | 0.273 ± 0.054 | 0.434 ± 0.02 | 0.194 ± 0.014 | 0.206 ± 0.022 | 0.575 ± 0.04 | 0.396 ± 0.014 | 0.305 ± 0.0053
O=C(N[C@H](CO)[C@H](O)c1ccc([N+](=O)[O-])cc1)C(Cl)Cl [Chloramphenicol] | 0.0406 ± 0.00026 | 0.03953 ± 0.00031 | 0.0391 ± 0.00017 | 0.0408 ± 0.00053 | 0.03907 ± 0.00015 | 0.0407 ± 0.00064 | 0.0519 ± 0.00067 | 0.0522 ± 0.0019 | 0.0496 ± 0.00061 | 0.0578 ± 0.015 | 0.05047 ± 0.0005 | 0.0561 ± 0.0036 | 0.0533 ± 0.003
O=C(NCCNCC(O)COc1ccc(O)cc1)N1CCOCC1 (stereo not drawn) [Xamoterol hemifumarate] | 0.241 ± 0.013 | 0.303 ± 0.014 | 0.272 ± 0.0074 | 0.195 ± 0.022 | 0.19 ± 0.0053 | 0.138 ± 0.0031 | 0.447 ± 0.069 | 0.463 ± 0.043 | 0.21 ± 0.0088 | 0.232 ± 0.024 | 0.631 ± 0.0095 | 0.405 ± 0.016 | 0.326 ± 0.0053
